Assay outcomes: PubChem, National Center for Advancing Translational Sciences (NCATS)
This is a sample that favours compounds with a hit; in the whole collection about 3.8% have one here.
Sfp PPTase inh: qHTS Assay for Inhibitors of Bacillus subtilis Sfp phosphopantetheinyl transferase (PPTase) | 4'-phosphopantetheinyl transferase ffp (Bacillus subtilis), Q9F4F7 | Biochemical Sfp PPTase activity, qHTS | Potency, µM, for the others: largest response in the series, negative = inhibition, most hits filed as inhibitors | hit rate 3.5% among 310,000 | AID 1490, 2009;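 note: the enzyme is Sfp with the accession as filed and its product quenches rhodamine fluorescence; 0% = enzyme reaction without inhibitor and -100% = no enzyme wells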
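Buffer: 50 mM Hepes-Na pH 7.6, 10 mM MgCl2, 0.01% Nonidet P-40, 0.01% BSA. Enzyme 15 nM, pre-exposed to compound 15 min; substrates then added and fluorescence change tracked over 30 min.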
KAT2A inh: qHTS Assay for Inhibitors of GCN5L2 | GCN5L2 HAT assay, ThioGlo1 CoA-SH fluorescence | hit rate 0.21% among 390,000 | Histone acetyltransferase KAT2A (Homo sapiens), Q92830 | Potency, µM (doses to about 58.9 µM), for the others: at the highest dose activity change, negative = inhibition, hits mostly inhibitors
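Compounds, pin-transferred from DMSO stocks, meet 20nM GCN5L2 for 15 min before the reaction begins with H3(1-25) peptide (75uM) and acetyl-CoA (70uM). Thiol-reactive ThioGlo1 reports CoA release over 20 min at room temperature.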
rTrxR1 inhibitor: qHTS Assay for Inhibitors of Mammalian Selenoprotein Thioredoxin Reductase 1 (TrxR1): qHTS; recombinant rTrxR1, NADPH fluorescence consumption, selenite substrate; Potency, µM (series often up to 114 µM), inactives show top-dose activity change, negative = inhibition, hits mostly inhibitors; hit rate 1% among 390,000; note: nearly all actives have a fitted effect of over 65% in size
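Rat TrxR1 (90 nM in the dispensed reagent) was pre-reduced with 400 uM NADPH for 5 min at room temperature, then incubated with compound for 15 min. After 400 uM selenite was added, NADPH fluorescence (Ex 340/Em 450 nm) was followed for 8 min.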
VDR inhibitor: Inhibitors of the vitamin D receptor (VDR): qHTS | Potency, µM, without a hit: max response, negative = inhibition, actives largely listed as inhibitors | VDR-SRC2-3 peptide fluorescence polarization, 2 h | hit rate 0.93% among 400,000
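Measured by FP: displacement of SRC2-3 coactivator peptide from VDR by library compounds, following a two-hour ambient incubation.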
GLS inhibitor: qHTS for Inhibitors of Glutaminase (GLS) | Glutaminase kidney isoform, mitochondrial (Homo sapiens), O94925 | GLS enzymatic activity, qHTS titration | Potency, µM (doses to about 45.5 µM), without a hit: at the top dose activity change, negative = inhibition, most hits filed as inhibitors | hit rate 0.21% among 410,000
Target sequence (O94925 whole entry, looked up, canonical isoform): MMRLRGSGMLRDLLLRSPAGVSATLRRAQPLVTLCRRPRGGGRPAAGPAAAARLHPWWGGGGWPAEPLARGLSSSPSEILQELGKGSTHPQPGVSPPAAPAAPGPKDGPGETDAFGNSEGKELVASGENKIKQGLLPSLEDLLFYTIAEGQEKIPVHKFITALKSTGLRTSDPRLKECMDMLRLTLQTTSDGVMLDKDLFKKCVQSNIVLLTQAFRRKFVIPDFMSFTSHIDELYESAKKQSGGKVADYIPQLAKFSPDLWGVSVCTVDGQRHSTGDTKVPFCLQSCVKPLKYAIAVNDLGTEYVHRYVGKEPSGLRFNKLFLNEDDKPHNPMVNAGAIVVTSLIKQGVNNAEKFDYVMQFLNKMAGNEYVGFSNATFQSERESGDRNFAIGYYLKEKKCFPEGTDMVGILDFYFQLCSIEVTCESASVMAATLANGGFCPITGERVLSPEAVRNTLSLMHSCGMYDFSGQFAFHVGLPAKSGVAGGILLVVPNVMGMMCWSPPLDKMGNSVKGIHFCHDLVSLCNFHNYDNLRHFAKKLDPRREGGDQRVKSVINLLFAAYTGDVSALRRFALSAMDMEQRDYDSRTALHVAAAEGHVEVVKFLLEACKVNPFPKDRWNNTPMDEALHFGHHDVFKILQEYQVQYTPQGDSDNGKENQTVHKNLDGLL
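Compounds were pin-transferred onto hKGA, after which L-glutamine (1 mM solution) and a detection mix of glutamate oxidase, HRP and Amplex Red were added. Initial and 30 min RT fluorescence reads were collected.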
TrxR1 substrate: qHTS Assay for Substrates of Mammalian Selenoprotein Thioredoxin Reductase 1 (TrxR1): qHTS | Thioredoxin reductase 1, cytoplasmic (Rattus norvegicus), O89049 | purified TrxR1 substrate turnover, NADPH consumption readout | Potency, µM (doses to about 114 µM), for inactives: at the highest dose activity change, negative = substrate turnover | hit rate 0.01% among 390,000 | AID 588456, 2011; note: nearly all actives have a fitted effect of over 50% in size
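Rat TrxR1, dispensed at 90 nM, was prereduced with 400 uM NADPH (final) for 5 min at ~22 deg C, then incubated with compound 15 min before 400 uM selenite. A first-read NADPH fluorescence drop versus no-compound background flagged substrates.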
* = called active by the depositor; ? = inconclusive; . = no result shown; ! = a repeat was not active; [ ] = another dose, or the depositor's remark. Calls come from the whole dose curve; as a rule, active = well fitted curve in the direction sought with a large enough effect; inconclusive = small, poorly fitted or top-dose-only effect, or another doubt; inactive = no such curve, though single readings can be large; an effect the other way counts as inactive or inconclusive. Unless noted, % is set by controls: 0 for no effect and ±100 for the full control effect; potency is the fitted concentration of half-maximal effect.

SMILES	Sfp PPTase inh	KAT2A inh	rTrxR1 inhibitor	VDR inhibitor	GLS inhibitor	TrxR1 substrate
CCn1cc(/C=C/C(=O)Nc2ccn(Cc3c(F)c(F)cc(F)c3F)n2)cn1	28µM*	-1%	-4%	?	0%	-7%
COc1cc(OC)cc(-c2c(-c3cccs3)c3cc(-c4cc(OC)c(OC)c(OC)c4)ccc3n2C)c1	.	-12%	38%[57.1 µM]	-2%	1%	52%[57.1 µM]
O=C(/C=C/c1ccc([N+](=O)[O-])cc1)N1CCN(c2ccccc2F)CC1	-9%	-5%	29%	-25%	-1%	13%
COC(=O)c1ccccc1NC(=O)Cn1c(CCC(=O)O)ccc1-c1cccs1	56µM*	1%	?	-7%	27%	5%
CC1=C(C(=O)Nc2ccccc2)C(c2ccc[nH]2)n2ncnc2N1 (configuration not stated)	.	?	40µM*!	4%	?	-3%[57.1 µM]
Cc1ccc(-c2c(C)c(-c3ccc(F)cc3)nc(N)c2C#N)o1	18µM*	-6%	-18%	-6%	0%	15%[57.1 µM]
O=C1CC(NS(=O)(=O)c2ccccc2)CN1c1ccc2c(c1)OCCO2 (configuration not stated)	.	-5%	5%	9%	2%	5%
COc1cc2cc(CCCO)oc(=O)c2cc1OC	.	2%	-5%	4%	1%	1%
NCCc1nnc(SCC(N)=O)o1	0%	2%	-9%	-2%	-6%	-3%
Nc1c(Br)c(=O)[nH]c(=O)n1-c1ccc(F)cc1	6%	2%	40µM*	6%	-14%	-1%
O=CN1N=C(c2ccccc2)CC1c1ccc(Cl)cc1 (configuration not stated)	10%	-3%	-17%	3%	11%	-15%
Nc1ncnc2c1ncn2[C@@H]1O[C@H](COP(=O)(O)OP(=O)(O)OP(=O)(O)O)[C@@H](O)[C@H]1O	5%	-7%	5%	-6%	18%	-3%
O=C(Cn1cnc2sc(-c3ccccc3)cc2c1=O)NCc1ccco1	32µM*	?	?	?	?	5%[57.1 µM]
CCc1c(C)sc(NC(=O)CSc2nc3c(c(C(F)(F)F)n2)CCc2ccccc2-3)c1C#N	45µM*	-1%	3%	-14%	4%	0%
CC(C)C[C@@H](CN1CCC[C@H]1CN1C(=O)C(=O)NC[C@@H]1Cc1ccccc1)N1C[C@H](Cc2ccccc2)N(CCc2ccccc2)C(=O)C1=O	.	.	.	.	7%	.
Cc1ccc(C(=O)CC(C(=O)O)P(=O)(c2ccccc2)c2ccccc2)cc1 (configuration not stated)	18%	2%	14%[57.1 µM]	11%	12%	-2%
CCc1ccc(C(=O)c2cn(CC(=O)Nc3cc(OC)ccc3OC)c3ccc(C)cc3c2=O)cc1	.	-1%	4%	0%	-3%	-4%
O=C(Nc1nc(-c2ccccn2)cs1)c1ccccc1-n1cnnn1	16µM*	-12%	-22%	?	?	-12%
CCOC(=O)c1c(C)[nH]c(N=Nc2ccc(OC)cc2)c1C	50µM*	-1%	4%	-11%	-11%	-13%
CC(C)c1nn2c(=O)cc(COC(=O)c3ccccc3Cl)nc2s1	.	-11%	14%[57.1 µM]	9%	-7%	3%[57.1 µM]
CN(C)S(=O)(=O)c1ccc(N2CCCC2)c(C(=O)Nc2nc(-c3ccc(F)cc3)cs2)c1	5%	-13%	6%	14%	0%	4%
CCOc1cccc(C(=O)NC(=S)Nc2cccnc2)c1	45µM*	-1%	-59%	-10%	23%	11%[57.1 µM]
CCCCn1c(N)c(N(CCOC)C(=O)c2cc(-c3ccc(OC)cc3)nc3ccccc23)c(=O)[nH]c1=O	.	-7%	9%	-11%	0%	14%
CCN(CC)c1ccc(/C=C2/SC(=O)N(C(C)C)C2=O)o1	3.2µM*	-9%	3.2µM*	32µM*	?	0%
Cc1nc(N)sc1-c1csc(Nc2cccc(O)c2)n1	-21%	1%	9%[57.1 µM]	?	?	-8%
SMILES	Sfp PPTase inh	KAT2A inh	rTrxR1 inhibitor	VDR inhibitor	GLS inhibitor	TrxR1 substrate
COc1ccccc1NS(=O)(=O)c1ccc(C)c(NC(=O)NC2CCCCC2)c1	6%	-7%	-12%[57.1 µM]	10%	3%	0%[57.1 µM]
CCN(CC)S(=O)(=O)c1ccc2c(c1)N(CC(=O)NCCc1ccccc1)C(=O)CO2	.	2%	25%	-8%	-7%	0%
CCN1c2ccccc2N(C)C1(C)c1ccccc1 (configuration not stated)	32µM*	2%	45µM*	?	-3%	-10%
CO[C@H]1C([C@@]2(C)O[C@@H]2CC=C(C)C)[C@]2(CC[C@H]1OC(=O)/C=C/C=C/C=C/C=C/C(=O)O)CO2 (some centres not stated)	40µM*	-6%	.	35µM*	.	.
CCOC(=O)c1ccc(-n2c(CN3CCC(C(N)=O)CC3)nc3ccc([N+](=O)[O-])cc3c2=O)cc1	22µM*	-1%	?	?	3%	-2%
N#Cc1sc2nc3c(c(-c4cccnc4)c2c1N)CCC3	6%	-6%	6%	14%	3%	-9%
CCOC(=O)C(Sc1cc(C)nc(N)n1)C(C)=O (configuration not stated)	56µM*	-2%	-16%	-20%	-11%	-1%[57.1 µM]
CCn1c2ccccc2c2cc(NC(C)=O)ccc21	4%	-4%	-4%[57.1 µM]	7%	9%	7%[57.1 µM]
O=C(O)c1ccc2c(c1)[C@@H]1C=CC[C@@H]1[C@H](c1ccccn1)N2	.	.	4µM*	?	2.8µM*	-5%
CC(C)CNC(=O)C1Nc2ccc(C(F)(F)F)cc2C2C=CCC12 (configuration not stated)	.	.	-15%[57.1 µM]	-15%	-8%	-2%[57.1 µM]
CC(=O)c1c(N=CN(C)C)nc(C)nc1-c1ccccc1	15%	44%	-2%[57.1 µM]	2%	2%	10%[57.1 µM]
COC(=O)C1=C(C)NC(=O)/C1=C\c1ccc2c(c1)OCO2	4%	-7%	?	-4%	3%	-7%
CC(=O)N/N=C(\N)c1nonc1N	89µM*	0%	18%	7%	5%	2%
COc1cccc(C2NC(CCSC)(C(=O)O)C3C(=O)N(C(C)C)C(=O)C23)c1O (configuration not stated)	?	3%	-7%	-5%	23%	-6%
Cc1ccc(NC(=O)CN(C)C(=O)Cc2ccc(Cl)c(Cl)c2)cc1	14%	-5%	11%	22%	2%	-5%
O=C(NNS(=O)(=O)c1ccc([N+](=O)[O-])cc1)C(=O)Nc1cccc(C(=O)O)c1	40µM*	-4%	-5%	5%	6%	-7%
CC1CCCCN1S(=O)(=O)c1ccc(C(=O)N(CCCN(C)C)c2nc3ccc(Br)cc3s2)cc1 (configuration not stated)	50µM*	?	28%	-9%	6%	5%
